Data published in PubChem BioAssay (NCI).
This is part of a sample that, as a whole, favours compounds with a hit. Of some 79,000 tested, about 15% had one in any assay. Active and inactive are the calls of the source. No stated cut-off is given here; in the data, active means growth inhibition above about 70%; inactive means the rest.

Columns and labels:
[1] = NCI Yeast Anticancer Drug Screen. Data for the rad50 strain (AID 155);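 further: 0% = growth of vehicle-only cultures of the same strain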; settings: S. cerevisiae rad50 strain growth inhibition, stronger effect = higher value
Outline: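 Growth of the mutant yeast was measured after compound exposure and referenced to vehicle-treated cultures.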

[2] = NCI Yeast Anticancer Drug Screen. Data for the mec2-1 strain (AID 157); settings: S. cerevisiae mec2-1 strain, stronger effect = higher value
Outline: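 mec2-1 yeast strain, carrying an alteration in DNA damage repair or cell cycle control, was exposed to compounds; growth inhibition was measured relative to vehicle-treated controls.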

[3] = NCI Yeast Anticancer Drug Screen. Data for the sgs1 mgt1 strain (AID 161);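 further: 0% = growth of cultures given vehicle only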; settings: S. cerevisiae sgs1 mgt1 strain, stronger effect = higher value
Outline: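 This yeast growth screen uses a strain with defined DNA-repair lesions; compound-treated growth is compared with vehicle-treated growth.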

[4] = NCI Yeast Anticancer Drug Screen. Data for the cln2 rad14 strain (AID 165);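 further: 0% = growth equal to vehicle treated cultures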; settings: S. cerevisiae cln2 rad14 strain, stronger effect = higher value
Outline: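 Yeast carrying cln2 and rad14 alterations (cell cycle control and DNA damage repair) were exposed to compounds. Growth inhibition was measured against vehicle-treated controls.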

[5] = NCI Yeast Anticancer Drug Screen. Data for the bub3 strain (AID 167); settings: S. cerevisiae bub3 mutant strain, stronger effect = higher value
Outline: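 Whole-cell yeast assay. The mutant strain was incubated with compounds, and growth inhibition was determined by comparison with vehicle-treated cells.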

[6] = NCI Yeast Anticancer Drug Screen. Data for the mlh1 rad18 strain (AID 175); settings: S. cerevisiae mlh1 rad18 strain growth inhibition, stronger effect = higher value
Outline: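 Growth inhibition of the yeast strain was measured after compound exposure and expressed relative to vehicle-treated controls. The strain carries defined defects in DNA damage repair.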

[7] = at 5.0 µM (retest, dose inferred, filed as 0.5)
[8] = at 50.0 µM (retest, dose inferred, filed as 5.0)

Measured: growth inhibition

C1OCC2[CH2][Hg][S][Hg][CH2]C1O2
inactive: [1]; [7] 29% | [2]; [7] 34% | [3]; [7] 67% | [4]; [7] 19% | [5]; [7] 20% | [6]; [7] 36%
active: [1]; [8] 95% | [1]; at 50.0 µM 92.8% | [2]; [8] 97% | [2]; at 50.0 µM 94.8% | [3]; [8] 98% | [3]; at 50.0 µM 95.5% | [4]; [8] 95% | [4]; at 50.0 µM 92.6% | [5]; [8] 96% | [5]; at 50.0 µM 95.2% | [6]; [8] 94% | [6]; at 50.0 µM 91.3%

CC1CC[N-]C(C)C1.CN(C)C=O.[Cl][Pt][Cl] (stereo not given)
inactive: [1]; [7] 33% | [2]; [7] 42% | [3]; [7] 66% | [4]; [7] 61% | [4]; at 50.0 µM 49% | [6]; [7] 25%
active: [1]; [8] 100% | [1]; at 50.0 µM 80.7% | [2]; [8] 100% | [2]; at 50.0 µM 92.2% | [3]; [8] 100% | [3]; at 50.0 µM 89.8% | [4]; [8] 100% | [5]; [7] 73% | [5]; [8] 100% | [5]; at 50.0 µM 89.4% | [6]; [8] 99% | [6]; at 50.0 µM 89.8%

CCO[C@@H]([CH2][Hg][Cl])[C@](C)([CH2][Hg][Cl])OCC
active: [1]; [7] 99% | [1]; [8] 99% | [1]; at 50.0 µM 99.4% | [2]; [7] 99% | [2]; [8] 99% | [2]; at 50.0 µM 99.6% | [3]; [7] 99% | [3]; [8] 99% | [3]; at 50.0 µM 99.5% | [4]; [7] 98% | [4]; [8] 99% | [4]; at 50.0 µM 99.3% | [5]; [7] 99% | [5]; [8] 99% | [5]; at 50.0 µM 99.3% | [6]; [7] 99% | [6]; [8] 99% | [6]; at 50.0 µM 99.3%

[C-]#[O+].[Cl][Sn]([Cl])[Cl].[Cl][Sn]([Cl])[Cl].[Pt].c1ccncc1
active: [1]; [8] 97% | [2]; [8] 95% | [3]; [8] 98% | [3]; at 50.0 µM 75.3% | [4]; [8] 78% | [6]; [8] 98% | [6]; at 50.0 µM 70.5%
inactive: [1]; [7] -11% | [1]; at 50.0 µM 56.2% | [2]; [7] 9% | [2]; at 50.0 µM 54.8% | [3]; [7] 3% | [4]; [7] 3% | [4]; at 50.0 µM 41.8% | [5]; [7] -13% | [5]; [8] 47% | [5]; at 50.0 µM 62.1% | [6]; [7] -1%

O=C(CBr)Nc1ccc(Cl)cc1
active: [1]; [7] 99% | [1]; [8] 99% | [1]; at 50.0 µM 98.8% | [2]; [7] 99% | [2]; [8] 99% | [2]; at 50.0 µM 99.3% | [3]; [7] 99% | [3]; [8] 99% | [3]; at 50.0 µM 99.6% | [4]; [7] 98% | [4]; [8] 99% | [4]; at 50.0 µM 98.7% | [5]; [7] 98% | [5]; [8] 99% | [5]; at 50.0 µM 99.4% | [6]; [7] 98% | [6]; [8] 98% | [6]; at 50.0 µM 99.2%

CC(=O)OC1CC[C@@]2(C)C(=CC[C@@H]3[C@@H]2CC[C@]2(C)C(OC(C)=O)[C@H](n4ccnc4)C[C@@H]32)C1 (stereo not given in full)
inactive: [1]; [7] 22% | [2]; [7] 8% | [2]; [8] 52% | [2]; at 50.0 µM 62.8% | [3]; [7] 14% | [4]; [7] 9% | [4]; [8] 58% | [4]; at 50.0 µM 69.9% | [5]; [7] -43% | [6]; [7] 17% | [6]; [8] 56%
active: [1]; [8] 84% | [1]; at 50.0 µM 71.8% | [3]; [8] 78% | [3]; at 50.0 µM 75.2% | [5]; [8] 74% | [5]; at 50.0 µM 77% | [6]; at 50.0 µM 91.2%

C/C=C1/C(=O)O[C@]23C=C[C@@H]4C(C(=O)OC)=CO[C@H](O[C@@H]12)[C@@H]43
active: [1]; [8] 82% | [1]; at 50.0 µM 91.9% | [2]; [8] 98% | [2]; at 50.0 µM 93.8% | [3]; [8] 98% | [3]; at 50.0 µM 93.6% | [4]; at 50.0 µM 89.5% | [5]; [8] 96% | [5]; at 50.0 µM 92.5% | [6]; [7] 88% | [6]; [8] 98%
inactive: [1]; [7] 28% | [2]; [7] 41% | [3]; [7] 63% | [4]; [7] 32% | [4]; [8] 64% | [5]; [7] 61% | [6]; at 50.0 µM 66%

CCN1CCC(O)(c2ccc(O)cc2)C(C(=O)c2ccc(O)cc2)C1 (stereo not given)
inactive: [1]; [7] -9% | [1]; [8] -9% | [2]; [7] -9% | [2]; [8] 8% | [3]; [7] 6% | [3]; [8] 13% | [4]; [7] 18% | [4]; [8] 21% | [4]; at 50.0 µM 7.1% | [5]; [7] -9% | [5]; [8] 19% | [5]; at 50.0 µM 13.3% | [6]; [7] 1% | [6]; [8] 29%
active: [1]; at 50.0 µM 72% | [2]; at 50.0 µM 82.6% | [3]; at 50.0 µM 91.3% | [6]; at 50.0 µM 86.7%

CCOc1c(Br)cc(N=Cc2ccc(N(CCCl)CCCl)c(OC)c2)cc1Br
inactive: [1]; [7] 6% | [2]; [7] -5% | [2]; at 50.0 µM 45.8% | [3]; [7] -86% | [3]; [8] 69% | [4]; [7] -3% | [4]; [8] 49% | [4]; at 50.0 µM 44.4% | [5]; [7] -11% | [5]; [8] -16% | [5]; at 50.0 µM -15.8%
active: [1]; [8] 80% | [1]; at 50.0 µM 85.2% | [2]; [8] 79% | [3]; at 50.0 µM 76.2% | [6]; [7] 73% | [6]; [8] 95% | [6]; at 50.0 µM 86.8%

COC(=O)C1=C(C(=O)OC)C2(C)OC1c1ccccc12 (stereo not given)
inactive: [1]; [7] -5% | [2]; [7] 4% | [3]; [7] 4% | [4]; [7] 0% | [5]; [7] 7% | [6]; [7] 14%
active: [1]; [8] 96% | [1]; at 50.0 µM 98.2% | [2]; [8] 95% | [2]; at 50.0 µM 98.1% | [3]; [8] 96% | [3]; at 50.0 µM 98% | [4]; [8] 92% | [4]; at 50.0 µM 93.6% | [5]; [8] 98% | [5]; at 50.0 µM 97% | [6]; [8] 95% | [6]; at 50.0 µM 98.3%
